This is a sample that favours compounds with a hit; in the whole collection about 4% have one here.
FBA Mtb inh: inhibits M. tuberculosis FBA enzyme; purified M. tuberculosis FBA, fluorescence read-out; hit rate 2.3% among 360,000; P9WQA3; inhibition, % at 1 µM; in the data active = inhibition above about 27%
GDH-TPI inh: counter-screen for M. tuberculosis FBA inhibitors: GDH-TPI coupled enzymes. GDH-TPI coupled enzyme counterscreen, NADH absorbance. inhibition, % at 4.8 µM. hit rate 1.2% among 360,000. AID 588335; in the data active = inhibition above about 30%
RecA splice inh: blocks M. tuberculosis RecA intein splicing; inhibition, % (concentration not given with the values); AID 2221; cell-free RecA intein splicing, fluorescence; P9WHJ3; hit rate 0.75% among 290,000; in the data active = inhibition above about 30%; inconclusive = no clear call, values can overlap the other calls
Rv3671c inh: inhibitors of M. tuberculosis serine protease Rv3671c. P9WHR9. inhibition, % at 5.96 µM. hit rate 0.048% among 320,000. AID 2606; in the data active = inhibition above about 38%;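 also: extracellular domain of Rv3671c used as enzyme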
Target sequence (P9WHR9 whole entry, looked up, the tested form may be a part): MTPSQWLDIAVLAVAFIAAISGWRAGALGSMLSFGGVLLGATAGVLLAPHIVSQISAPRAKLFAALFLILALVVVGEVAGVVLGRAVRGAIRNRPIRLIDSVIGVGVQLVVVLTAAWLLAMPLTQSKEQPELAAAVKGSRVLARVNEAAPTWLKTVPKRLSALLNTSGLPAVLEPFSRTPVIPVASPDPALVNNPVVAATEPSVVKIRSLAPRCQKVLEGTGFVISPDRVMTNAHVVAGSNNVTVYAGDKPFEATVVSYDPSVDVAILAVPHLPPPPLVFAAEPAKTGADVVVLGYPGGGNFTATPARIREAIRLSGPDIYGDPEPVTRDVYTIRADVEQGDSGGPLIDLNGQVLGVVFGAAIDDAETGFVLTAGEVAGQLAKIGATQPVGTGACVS
Mtb UGM inh: Mtb UDP-galactopyranose mutase inhibition | AID 504406 | purified UGM, fluorescence polarization probe displacement | inhibition, % at 10 µM | P9WIQ1 | hit rate 0.06% among 320,000; in the data active = inhibition above about 10%, passing the limit was not always enough; inconclusive = no clear call, values can overlap the other calls
Mtb betalactam: beta-lactam sensitization of Mtb H37Rv. M. tuberculosis H37Rv growth with meropenem, percent inhibition. inhibition, % at 25 µM. hit rate 0.27% among 330,000. AID 434955; call rule not given here;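 also: growth measured after seven days incubation then overnight dye step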
Of the large screens only hits and unclear results are named; the others gave an inactive call.

O=C(O)c1ccccc1-c1nc(-c2ccccc2)c(-c2ccccc2)[nH]1	none
C=CSc1sc(Cl)c(N2CCOCC2)c1[N+](=O)[O-]	RecA splice inh 30
COc1cc2nc(N3CCN(C(=O)C4CCCO4)CC3)nc(N)c2cc1OC (stereo not drawn)	FBA Mtb inh 112
CC(=O)N1CCc2c(sc(NC(=O)C3CC3)c2-c2nc3ccccc3s2)C1	RecA splice inh 30
Cc1[nH]nc2c1C(c1ccc(-c3ccccc3C#N)o1)C(C#N)=C(N)O2 (stereo not drawn)	RecA splice inh 65
COc1ccc2nc(NC(=S)N(C)C)sc2c1	GDH-TPI inh 44
COc1ncnc2c1ncn2CCCNc1ccc(C)c(C)c1	none (no result: RecA splice inh, Rv3671c inh, Mtb UGM inh, Mtb betalactam)
COc1ccc(NC(=O)N(C)C[C@@H]2OCc3cn(nn3)CCCC(=O)N([C@@H](C)CO)C[C@H]2C)cc1	none (no result: RecA splice inh, Rv3671c inh, Mtb UGM inh, Mtb betalactam)
CN(Cc1cnn(C)c1)C(=O)c1cc2ccccc2oc1=O	none
CCN(CC)c1ccc(/C=N/NC(=O)CNC(=O)/C=C/c2ccco2)cc1	GDH-TPI inh 44
CC1(C)C2CC[C@]1(C)C(=O)N(CCCCN1CCN(c3ccccn3)CC1)C2=O	none
CSc1nsc(SCC(=O)Nc2ccccc2C(N)=O)n1	none
O=C(Nc1ccccc1)C1CCCN1/C=C/C(=O)C(F)(F)F (stereo not drawn)	GDH-TPI inh 44
Cc1ccc(N2CCN(S(=O)(=O)c3c(C)nc4scc(C)n4c3=O)CC2)c(C)c1	GDH-TPI inh 31
O=C(CC1(C(=O)O)CCCC1)N1CCOCC1	none
COc1ccc(C(=O)N2CCCCCC2)cc1OC1CCN(C(C)C)CC1	none
CCc1ccc2oc(=O)cc(CN3CCN(Cc4ccccc4)CC3)c2c1	none
Cc1cc(C)n2nc(SCC(=O)Nc3c(C)n(C)n(-c4ccccc4)c3=O)nc2n1	none
COc1ccc(-c2cc(=Nc3ccc(C(=O)O)cc3)c3cc(C)ccc3o2)cc1	FBA Mtb inh active
COc1ccc(C2C3=C(CCCC3=O)Nc3nc(C(F)(F)F)nn32)cc1OC (stereo not drawn)	none
COc1ccccc1-c1c(C)oc2c(CN3CCN(CCO)CC3)c(O)ccc2c1=O	FBA Mtb inh 176 (no result: Rv3671c inh, Mtb UGM inh, Mtb betalactam)
COc1ccc(/C=N\NC(=O)c2c(C)nc3ccc(Br)cn23)cc1	GDH-TPI inh 43
Cc1cc(C(C)(C)C)cc(S(=O)(=O)Nc2ccc(O)c(C(=O)O)c2)c1C	Mtb UGM inh 17 (no result: Mtb betalactam)
Cc1cc(C)n2cc(CSCC(=O)O)nc2n1	FBA Mtb inh 123
c1cc(CNC2C3CC4CC(C3)CC2C4)ccn1 (stereo not drawn)	none
CCCc1cc(=O)oc2cc(OCc3ccc(C(=O)O)cc3)ccc12	FBA Mtb inh 48
CC(=O)c1cc2ccc(O)cc2oc1=O	FBA Mtb inh active
COc1ccccc1N1CCN(C(=O)/C=C/c2ccc3c(c2)OCO3)CC1	GDH-TPI inh 43
CC[n+]1c(/C=C/N(C)c2ccccc2)oc2ccccc21	GDH-TPI inh 67.6
CC(OC(=O)CNC(=O)c1ccccc1)C(=O)Nc1ccc(S(=O)(=O)N2CCOCC2)cc1 (stereo not drawn)	none (no result: RecA splice inh, Rv3671c inh, Mtb UGM inh, Mtb betalactam)
Cc1cccc(/C=N/NC(=O)C(C)Nc2cccc3ccccc23)n1 (stereo not drawn)	RecA splice inh 75
O=C(CC1OC(=O)c2ccccc21)c1ccco1 (stereo not drawn)	GDH-TPI inh 41
CCOc1ccccc1NC(=O)COC(=O)c1cc(C(=O)OC)cc([N+](=O)[O-])c1	none
CC[n+]1c(/C=C/N(C)c2ccccc2)oc2ccc(F)cc21	GDH-TPI inh 41.5
COc1ccc(-c2nc(C#N)c(NCCCN3CCOCC3)o2)cc1	FBA Mtb inh 149.3
CC1CCCN(CCCNC(=O)c2cc3c(s2)-c2ccccc2OC3)C1 (stereo not drawn)	none (no result: FBA Mtb inh)
COc1ccc(F)cc1C(=O)C1CCCN(Cc2cccn2-c2ccccn2)C1 (stereo not drawn)	none
O=C(O)c1ccccc1NC(=O)c1cc2ccccc2oc1=O	GDH-TPI inh 50 (no result: Rv3671c inh)
O=c1oc2cc(O)ccc2c2c1CCCC2	FBA Mtb inh active
O=C(Nc1ccc(C(=O)O)cc1)/C(=C\c1ccc2c(c1)OCO2)NC(=O)c1ccccc1Cl	GDH-TPI inh 35 (no result: RecA splice inh, Rv3671c inh, Mtb UGM inh, Mtb betalactam)
C/C(CCC1CC(C)OC1=O)=N/Nc1nc(-c2ccccc2)cs1 (stereo not drawn)	none
COc1cc2c(cc1OC)-c1cc3ccc(OC)c(OC)c3c[n+]1CC2	GDH-TPI inh 59 (no result: RecA splice inh)
Cc1ccc2c(c1)c1cccc3c1n2CCN3CCC(N)=O	FBA Mtb inh 49.0
COc1cccc(/C=C2/SC(=O)N(C)C2=O)c1OCc1ccc(C(=O)O)cc1	none (no result: RecA splice inh)
CCN(C(=O)COC(=O)c1cc(=O)c2ccccc2o1)c1c(N)n(Cc2ccccc2)c(=O)[nH]c1=O	none
CC(=O)Oc1cccc(C(=O)Nc2ccc(NC(=O)c3cccs3)cc2)c1	none
Cc1ccc(N=c2oc3cc(O)ccc3cc2C(N)=O)cc1	FBA Mtb inh active
Cc1cccc(S(=O)(=O)c2c(N)n(/N=C/c3cccnc3)c3nc4ccccc4nc23)c1	none
Cc1cccc(CSc2nc3[nH]ncc3c(=O)[nH]2)c1	none
CC(=O)N1CCN(C(=O)c2cc(-c3cccc4ccccc34)nc3ccccc23)CC1	none
Nc1ccc(C(=O)Nc2ccc3nc(-c4ccncc4)[nH]c3c2)cc1	none
Cc1cc(C)cc(Cn2c3ccc(NC(=O)NCc4ccccc4)cc3c(=O)n2C)c1	FBA Mtb inh 172 (no result: RecA splice inh, Rv3671c inh, Mtb UGM inh, Mtb betalactam)
Clc1ccc(C2=C3CCCCn4c(-c5ccccc5)c[n+](c43)C2)cc1	RecA splice inh 33
CCc1cc(=O)n2[nH]c(C)c(-c3ccc(OC)cc3)c2n1	none
O=C(Nc1ccc(Br)cc1)c1cccc(N2C(=O)C3C4C=CC(C4)C3C2=O)c1 (stereo not drawn)	none
COc1ccccc1OCc1nnc(SCC(=O)Nc2nnc(C3CC3)s2)n1C	FBA Mtb inh 175
CCCCN(CC)Cc1ccc(CNC(=S)Nc2ccccc2F)o1	none
Cc1cc(-c2ccc(C(=O)O)s2)cnc1N	FBA Mtb inh active
O=C(Cn1nnc(-c2ccccc2F)n1)OCC(=O)c1ccccc1	none
CCN1C(=O)[C@@H]2C(C(=O)c3cnccn3)=NN[C@@H]2C1=O	GDH-TPI inh 32
CSc1c2c([nH]c(=O)c1C#N)-c1ccccc1CC2	FBA Mtb inh 175 (no result: GDH-TPI inh, RecA splice inh, Rv3671c inh, Mtb UGM inh, Mtb betalactam)
Clc1ccc2oc(-c3ccccc3)nc2c1	none
O=C1c2cc(CO)cc(O)c2C(=O)c2c(O[C@@H]3OC(CO)[C@@H](O)[C@@H](O)[C@@H]3O)cccc21 (stereo partly drawn)	none
O=C1C2C3C=CC(C3)C2C(=O)N1CCN1CCN(S(=O)(=O)c2ccc3ccccc3c2)CC1 (stereo not drawn)	Mtb UGM inh 10
Cc1c(CC(=O)O)c(=O)oc2cc(OCc3ccc(F)cc3Cl)ccc12	FBA Mtb inh 167
